# Assay results: ChEMBL document CHEMBL3988442, “University of Dundee, Small-Polar-MMV Screening Library” (2021)
# In all, about 66,000 compounds went through this assay and about 960 (1.5%) showed an effect of 50% or more. This excerpt belongs to a sample that is enriched for strong results.
# Tested on: Trypanosoma brucei
# Assay: Trypanosoma brucei 72 hour study
# Format: functional, organism-based
# Design: scale not given: in the data most compounds retested in dose-response had high values
structure (smiles),measurement,setting,value
O=C(O)c1cc(-c2ccc3c(c2)OCO3)cc(S(=O)(=O)NC2CC2)c1,Percent Effect,"30 µM, 30.03 µM",-10.73%
COCCN1CCC(CNC(=O)Nc2ccc(SC(F)(F)F)cc2)C1 (stereo not drawn),Percent Effect,"30.3 µM, […]",90.18%
COCC1CC2(CCN(Cc3cccc(C#N)c3)CC2)CN1C(C)C.O=C(O)C(F)(F)F.O=C(O)C(F)(F)F (stereo not drawn),Percent Effect,"30 µM, 30.03 µM",-12.65%
O=C(O)C(F)(F)F.O=C(c1ccc[nH]1)N1CCn2cc(CN3CCCC3)nc2C1,Percent Effect,"30 µM, 30.03 µM",-5.056%
CC(C)COc1cncc(N2CCCN(c3ncccn3)CC2)n1,Percent Effect,"30.3 µM, […]",-75.77%
CC(C)COc1cncc(N(C)C2CCN(c3ncccn3)CC2)n1,Percent Effect,"30.3 µM, […]",90.23%
CNC(=O)CN(C)c1cncc(OCC(C)C)n1,Percent Effect,"30 µM, 30.03 µM",-18.74%
CN(C)CCOCc1nnc2n1CCN(Cc1cccs1)CC2.O=C(O)C(F)(F)F.O=C(O)C(F)(F)F,Percent Effect,"30.3 µM, […]",-17.71%
Br.Cc1ccccc1OC1CCN(CC(=O)Nc2ccn(C)n2)CC1,Percent Effect,"30.3 µM, […]",12.28%
Cc1ccccc1N1CC2(CCN(S(=O)(=O)c3ccccc3)C2)CC1=O (stereo not drawn),Percent Effect,"30.3 µM, […]",11.6%
CCOc1cc2c(cc1CN1CCC3(CCCNC3=O)C1)CCC2 (stereo not drawn),Percent Effect,"30.3 µM, […]",98.93%
CCOc1cc(Cl)c(CN2CCC3(CCCNC3=O)C2)cc1OC (stereo not drawn),Percent Effect,"30.3 µM, […]",-16.79%
CCOc1cc2c(cc1CN1CCC3(CC1)CNC(=O)C3)CCC2,Percent Effect,"30.3 µM, […]",-17.68%
O=C(N1CCCC1)N1CCC2(CCN(Cc3ccccn3)C2=O)C1.O=C(O)C(F)(F)F (stereo not drawn),Percent Effect,"30 µM, 30.03 µM",-20.49%
CC(O)c1cccc(Nc2nc(NCCO)c3ccccc3n2)c1 (stereo not drawn),Percent Effect,"30 µM, 30.03 µM",5.503%
CCN(CC)c1nc(Nc2cccc(C(=O)O)c2)nc2ccccc12,Percent Effect,"30 µM, 30.03 µM",-36.54%
CCN(CC)c1nc(Nc2cccc(C(C)O)c2)nc2ccccc12 (stereo not drawn),Percent Effect,"30 µM, 30.03 µM",78.38%
O=C(O)C(F)(F)F.O=C1NC2(CCN(C(=O)N3CCOCC3)CC2)CC1c1cccnc1 (stereo not drawn),Percent Effect,"30 µM, 30.03 µM",-17.56%
CN(C)CC1CN(Cc2coc(-c3ccccc3Cl)n2)CCO1 (stereo not drawn),Percent Effect,"30 µM, 30.03 µM",-2.77%
CN1CCOC(CNCc2coc(-c3cccc(F)c3)n2)C1 (stereo not drawn),Percent Effect,"30.3 µM, […]",41.18%
same,Percent Effect,"10 mM, 10 mM as filed; unlikely as a test dose",-36.07%
CN1CCOC(CNCc2c(Cl)nc3ccccn23)C1 (stereo not drawn),Percent Effect,"30 µM, 30.03 µM",-12.37%
CN1CCOC(CNCc2coc(-c3cccs3)n2)C1 (stereo not drawn),Percent Effect,"30 µM, 30.03 µM",-23.33%
CN1CCOC(CNCc2coc(-c3ccccc3)n2)C1 (stereo not drawn),Percent Effect,"30 µM, 30.03 µM",-39%
CN1CCOC(CNCc2coc(-c3ccccc3Cl)n2)C1 (stereo not drawn),Percent Effect,"30.3 µM, […]",54.4%
same,Percent Effect,"10 mM, 10 mM as filed; unlikely as a test dose",-73.24%
Cc1ccc(-c2nc(CNCC3CN(C)CCO3)co2)cc1 (stereo not drawn),Percent Effect,"30.3 µM, […]",93.13%
same,Percent Effect,"10 mM, 10 mM as filed; unlikely as a test dose",-9.822%
CN1CCOC(CNCc2coc(-c3cccc(Cl)c3)n2)C1 (stereo not drawn),Percent Effect,"30.3 µM, […]",98.76%
same,Percent Effect,"10 mM, 10 mM as filed; unlikely as a test dose",-110.4%
CN(C)CC1CN(Cc2coc(-c3ccc(Cl)cc3)n2)CCO1 (stereo not drawn),Percent Effect,10 µM,-46.52%
same,Percent Effect,"30.3 µM, […]",62.36%
CN1CCOC(CNC(=O)Cc2coc(-c3ccccc3)n2)C1 (stereo not drawn),Percent Effect,"30.3 µM, […]",-0.1289%
same,Percent Effect,"10 mM, 10 mM as filed; unlikely as a test dose",-18.77%
CN(C)CC1CN(Cc2coc(-c3ccccc3)n2)CCO1 (stereo not drawn),Percent Effect,10 µM,-12.24%
same,Percent Effect,"30.3 µM, […]",1.121%
Cc1ccc(-c2nc(CN3CCOC(CN(C)C)C3)co2)cc1 (stereo not drawn),Percent Effect,10 µM,5.738%
same,Percent Effect,"30.3 µM, […]",-1.882%
CCCS(=O)(=O)N1C[C@H]2C[C@H](C(=O)N3CCOCC3)[C@@H](C1)O2,Percent Effect,"30.3 µM, […]",-5.473%
CN(C)CCOCc1nnc2n1CCN(Cc1ccc(F)cc1)CC2.O=C(O)C(F)(F)F.O=C(O)C(F)(F)F,Percent Effect,"30.3 µM, […]",-11.21%
O=C(O)C(F)(F)F.O=C(c1ccco1)N1C[C@H]2CCCN(Cc3ccoc3)[C@H]2C1,Percent Effect,"30 µM, 30.03 µM",-0.7502%
CC1c2ncc(Cn3cncn3)n2CCN1CC1CCOCC1.O=C(O)C(F)(F)F (stereo not drawn),Percent Effect,"30.3 µM, […]",-11%
Fc1cccnc1N1CCOCC2(CCCN(c3nncs3)C2)C1.O=C(O)C(F)(F)F (stereo not drawn),Percent Effect,"30 µM, 30.03 µM",36.62%
CCN(CC)C(=O)CN1CCc2c(nc(C3CCNCC3)nc2NC)C1.Cl,Percent Effect,"30.3 µM, […]",-24.06%
CCn1cc(N2Cc3nc(N4CCC(C)CC4)ncc3C2=O)cn1,Percent Effect,"30.3 µM, […]",-21.22%
CN1CCOC(CNCc2nc(-c3ccoc3)no2)C1 (stereo not drawn),Percent Effect,"30 µM, 30.03 µM",-7.602%
Cc1ccc(-c2nc(CNCC3CN(C)CCO3)co2)c(C)c1 (stereo not drawn),Percent Effect,"30.3 µM, […]",99.99%
same,Percent Effect,"10 mM, 10 mM as filed; unlikely as a test dose",61.89%
Cc1ccc(-c2nc(CNC3CCc4ncnn4C3)co2)c(C)c1 (stereo not drawn),Percent Effect,"30 µM, 30.03 µM",30.05%
CN1CCOC(CNCc2csc(C3CCCC3)n2)C1 (stereo not drawn),Percent Effect,10 µM,-49.15%
CN1CCOC(CNCc2coc(-c3ccc(Cl)cc3)n2)C1 (stereo not drawn),Percent Effect,"30.3 µM, […]",99.53%
same,Percent Effect,"10 mM, 10 mM as filed; unlikely as a test dose",19.14%
Cc1ccc(-c2nc(CNCC3CN(C)CCO3)cs2)o1 (stereo not drawn),Percent Effect,"30.3 µM, […]",4.391%
